Source: PubChem BioAssay (National Center for Advancing Translational Sciences (NCATS))
Rows were chosen to be rich in hits. Some 10% of all compounds tested hit in one or more screens of this group.
HPGD inh: inhibitors of human 15-hydroxyprostaglandin dehydrogenase (HPGD). P15428. purified HPGD, NADH fluorescence kinetic, PGE2 substrate. Potency, µM, hits mostly inhibitors. 150,000 tested, 4.3% active. AID 894
Target sequence (P15428 whole entry, looked up): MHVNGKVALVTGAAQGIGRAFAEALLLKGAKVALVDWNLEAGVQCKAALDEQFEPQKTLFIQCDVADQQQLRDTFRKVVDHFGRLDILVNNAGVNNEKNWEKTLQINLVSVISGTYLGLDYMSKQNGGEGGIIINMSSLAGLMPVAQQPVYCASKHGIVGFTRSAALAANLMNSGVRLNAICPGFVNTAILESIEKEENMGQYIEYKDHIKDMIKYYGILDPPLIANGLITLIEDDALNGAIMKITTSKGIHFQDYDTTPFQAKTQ
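20 nM HPGD preincubated 15 min at room temperature with compound in 50 mM Tris-HCl pH 8, 0.01% Tween 20. Started with 1 mM NAD+ and 30 uM prostaglandin E2; NADH fluorescence (360/450 nm) read 5 times over 30-s intervals, last minus first.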
Luc counter: counter-screen: inhibitors of Kinase-Glo firefly luciferase; Q27757; Kinase-Glo luciferase, ATP luminescence, 8 min; Potency, µM (highest dose often 38.3 µM), actives largely listed as inhibitors; 200,000 tested, 0.28% active; active means well fitted inhibition curve with a large enough effect; inconclusive means small, poorly fitted or top-dose-only effect; further: nearly all actives have a fitted effect of over 60% in size
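Compound is pinned into ATP-containing buffer (10 uM ATP, imidazole pH 7.2, 7 mM MgCl2). Kinase-Glo luciferase reagent is then added. Light output is recorded following an 8-min room-temperature incubation.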
ALDH1A1 block: inhibitors of human aldehyde dehydrogenase 1A1. P00352. Purified ALDH1A1, NADH fluorescence, propionaldehyde substrate. Potency, µM (titrated, usually from 75.3 µM), actives largely listed as inhibitors. 220,000 tested, 7.3% active. AID 1030
PNC inhibitor: inhibitors of perinucleolar compartment assembly; PC3M PTB-GFP, PNC prevalence imaging, 16 h; hits give low values; activity change (PNC), negative = inhibition, % at 10 µM; 140,000 tested, 3.1% active;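 active means readout at or below -70, meaning at least 70% loss of cells showing the perinucleolar compartment, a nuclear body marking cancer cells; inconclusive means readout between -30 and a set limit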
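Read-out is percentage of cells bearing a perinucleolar compartment, from automated 20x imaging of fixed, Hoechst-stained PC3M PTB-GFP cells. Cells were seeded 4 h, then exposed 16 h to compound (23 nl of library stock) in duplicate plates.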
Lamin A splicing: LMNA splicing modulation | HeLa LMNA splicing GFP/RFP minigene ratio, 48 h | Potency, µM (top dose mostly 46.1 µM), most hits filed as inhibitors | 200,000 tested, 0.01% active | AID 1487; active means well fitted inhibition curve with a large enough effect in the signal ratio, with a control signal flat, not every such curve was filed as active; inconclusive means small, poorly fitted or top-dose-only effect, or effect the other way, or a change in a side signal; the % refers to the signal ratio
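S3 HeLa stable clones carrying a lamin A-EGFP splicing minigene plus DsRed2 were seeded at 600 cells/well in Opti-MEM with 2% FBS, pin-dosed and incubated 48 h at 37°C. Acumen cytometry (488 nm) gave the GFP/RFP total-intensity ratio.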
Large screens that a line does not name were inactive. Unless noted, the call rests on the fitted dose curve; in most records, active means well fitted inhibition curve with a large enough effect (not every such curve was filed as active); inconclusive means small, poorly fitted or top-dose-only effect, or another doubt; inactive means no such curve, though single readings can be large or run the other way.

Cc1ccc(C(C[N+](=O)[O-])n2nc(C)cc2C)cc1 (stereo not drawn)	HPGD inh 16µM, ALDH1A1 block inconclusive
CC1Cc2ccccc2N1C(=O)CSc1nnc(Cn2nnc3ccccc32)n1C (stereo not drawn)	ALDH1A1 block 10µM, Lamin A splicing inconclusive
CCOc1cc(CNC(=O)c2ccc3nc(CCc4ccccc4)oc3c2)ccc1OC	none (no result: HPGD inh, Luc counter, ALDH1A1 block, PNC inhibitor)
CCOc1cc(OCC)cc(C(=O)NC(=S)Nc2cccc(C(F)(F)F)c2)c1	ALDH1A1 block 3.5µM
CC(C)(C)c1cc(CCC(=O)NNC(=S)NC(=O)c2ccccc2)cc(C(C)(C)C)c1O	ALDH1A1 block inconclusive, Lamin A splicing inconclusive
CC(=O)Nc1ccc(S(=O)(=O)N2CCN(S(=O)(=O)N3CCCCC3)CC2)cc1	none (no result: HPGD inh, Luc counter, PNC inhibitor, Lamin A splicing)
CCN1CCN(C(=O)c2ccc(CSc3ccc(C)cc3)cc2)CC1	HPGD inh 14µM, ALDH1A1 block inconclusive
O=c1[nH]c(NCCCO)nc2c1C1(CCCC1)Cc1ccccc1-2	HPGD inh inconclusive, ALDH1A1 block inconclusive
CC(O)CNc1ccc(-c2nn(C)c(=O)c3ccccc23)cc1[N+](=O)[O-] (stereo not drawn)	ALDH1A1 block 7.9µM (no result: HPGD inh, PNC inhibitor, Lamin A splicing)
Cc1nc2cnc(N(C)C)nc2n(CCC#N)c1=O	ALDH1A1 block inconclusive (no result: HPGD inh, Luc counter, PNC inhibitor)
COc1cc(C(=S)N2CCCC2)cc(Cl)c1OCC(=O)Nc1ccc(C)cc1C	HPGD inh 7.9µM, ALDH1A1 block 2.5µM, Lamin A splicing inconclusive
Cn1cc(S(=O)(=O)c2ccccc2)c(=O)c2cc(F)c(N3CCN(c4ccccc4)CC3)cc21	none (no result: HPGD inh, Luc counter, ALDH1A1 block, PNC inhibitor)
Cc1cc2c(cc1Cl)C(c1ccc3c(c1)OCO3)CC(=O)O2 (stereo not drawn)	none (no result: PNC inhibitor, Lamin A splicing)
CCOC(=O)c1c(-c2ccc(OC)cc2)csc1/N=C/C1C(=O)CCCC1=O	ALDH1A1 block 5.01µM (no result: HPGD inh, PNC inhibitor)
CCOC(=O)c1c(-c2ccc(C)o2)csc1NC(=O)COC(=O)c1cccs1	HPGD inh 22µM, ALDH1A1 block 14µM, PNC inhibitor inconclusive
COc1ccc(NS(=O)(=O)c2cccc(-c3n[nH]c(=S)n3Cc3ccccc3)c2)cc1	ALDH1A1 block 0.45µM, Lamin A splicing inconclusive (no result: HPGD inh, PNC inhibitor)
COc1ccccc1CNC(=O)c1cccs1	HPGD inh 16µM
O=C(CSc1nc2ccccc2n1S(=O)(=O)c1ccccc1)N1CCCCC1	HPGD inh 1.8µM
CCn1cc(/C=N\NC(=O)c2ccc(Cl)cc2)cn1	PNC inhibitor inconclusive
COc1cccc(-n2nnnc2S(C)(=O)=O)c1	HPGD inh 20µM, ALDH1A1 block 1.3µM, PNC inhibitor inconclusive, Lamin A splicing inconclusive
